Screening data deposited in PubChem BioAssay by The Scripps Research Institute Molecular Screening Center.
hcDAF12 agonist = H. contortus DAF-12 nuclear receptor activators, primary screen, cell-based, luminescence, HEK293, lit1-tk-luc reporter | HEK293 hcDAF-12 lit1-tk-luc reporter; 0% DMSO, 100% Δ7-dafachronic acid | activation, % at 6.8 µM | 370,000 tested, 1.4% active | AID 652067, 2013;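 active = activation above the mean of all tested compounds plus 3 SD, cut at about 5.5% in these data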;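 note: 100% = response to 3 µM Δ7-dafachronic acid high control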
DAX1 inh-1 = DAX1 (NR0B1) inhibitors on StAR promoter, primary screen, cell-based, luminescence, SF-1 (NR5A1), full-length DAX-1 | 370,000 tested, 1.1% active | HEK293T StAR-luciferase reporter, SF-1/DAX-1 repression relief | inhibition, % at 6.8 µM;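 active = inhibition above the mean over all tested compounds plus 3 SD, cut at about 3.6% in these data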;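 note: 0% = DAX-1 cells with DMSO and 100% = cells lacking DAX-1 with DMSO; higher inhibition means more luminescence from relief of DAX-1 repression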
ssDAF-12 act = S. stercoralis DAF-12 nuclear receptor activators, primary screen, cell-based, luminescence, HEK293, GRIP1 co-expression, lit1-tk-luc; Nuclear hormone receptor DAF-12 (Strongyloides stercoralis); HEK293 ssDAF-12/GRIP1 lit1-tk-luc reporter; % of 3 µM dafachronic acid response; activation, % at 6.8 µM; 370,000 tested, 1% active;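 active = activation above the mean over all tested compounds plus 3 SD, cut at about 0.9% in these data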;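 note: 0% = DMSO-only wells and 100% = 3 µM delta7-dafachronic acid wells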
hgDAF-12 ag = H. glycines DAF-12 receptor agonists, primary screen, cell-based, luminescence, HEK293, GAL4 fusion, UAS-luciferase; Nuclear hormone receptor DAF-12 (Heterodera glycines), GAL4 fusion; HEK293 GAL4-hgDAF12 UAS-luciferase reporter, agonist luminescence; normalized to butyrate control; activation, % at 6.8 µM; 370,000 tested, 1.8% active; AID 687014, 2013;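 active = activation above a cutoff set at the mean of all screened compounds plus 3 SD, cut at about 10% in these data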;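 note: 0% = DMSO wells and 100% = sodium butyrate wells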
DAX1 inh-2 = DAX1 (NR0B1) inhibitors, primary screen, cell-based, HEK293, Gal4-DAX1, luciferase luminescence | Nuclear receptor subfamily 0 group B member 1 (Homo sapiens), P51843 | HEK293 Gal4-DAX1 luciferase reporter | inhibition, % at 6.75 µM | 340,000 tested, 0.99% active | AID 504766, 2011;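 active = inhibition above the mean over all tested compounds plus 3 SD, cut at about 4.2% in these data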;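 note: 0% = DAX1-transfected cells with DMSO and 100% = empty-vector control cells with DMSO; inhibition shows as a rise in luminescence from relieved DAX1 repression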
DAX1 inh confirm = DAX1 (NR0B1) inhibitors relieving SF-1 repression, confirmation, cell-based, luminescence, HEK293T, full-length DAX-1, SF-1 activated StAR promoter. inhibition, % at 6.8 µM. AID 652134, 2013. HEK293T StAR-promoter luciferase reporter, SF-1/DAX-1 repression. 2,400 tested, 87% active. shares compounds with DAX1 inh-1;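 active = inhibition above the average of every tested compound plus 3 SD, cut at about 3.8% in these data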;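 note: 0% = DAX-1 cells with DMSO and 100% = no DAX-1 control cells with DMSO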
Target sequence (P51843 whole entry, looked up): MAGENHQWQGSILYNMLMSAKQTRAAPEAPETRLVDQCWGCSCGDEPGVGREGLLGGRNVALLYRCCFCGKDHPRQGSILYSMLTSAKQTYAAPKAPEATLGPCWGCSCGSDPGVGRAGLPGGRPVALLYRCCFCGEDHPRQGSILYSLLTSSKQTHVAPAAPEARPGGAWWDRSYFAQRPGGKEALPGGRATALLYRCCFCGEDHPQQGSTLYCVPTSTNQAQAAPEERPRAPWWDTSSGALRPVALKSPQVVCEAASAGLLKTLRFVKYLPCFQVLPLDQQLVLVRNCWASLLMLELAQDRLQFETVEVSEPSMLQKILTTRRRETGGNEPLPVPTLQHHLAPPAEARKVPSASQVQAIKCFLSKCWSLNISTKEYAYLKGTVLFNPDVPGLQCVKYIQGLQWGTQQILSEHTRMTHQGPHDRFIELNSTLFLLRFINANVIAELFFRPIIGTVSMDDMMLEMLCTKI
SF1 mutant ctr = StAR reporter signal changes without DAX1, counter-screen for DAX1 inhibitor project, cell-based, luminescence, AF-2 mutant SF-1, transactivation | shares compounds with DAX1 inh-1 | HEK293 StAR-luciferase, SF-1 AF2 mutant | inhibition, % at 6.8 µM | 2,400 tested, 78% active;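 active = inhibition above the mean of all tested compounds plus 3 SD, cut at about 3% in these data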;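 note: 0% = DAX-1 transfected cells with DMSO and 100% = cells without DAX-1 with DMSO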
* marks the source's active call; other numbers are inactive results; · = not tested or not shown. Shown are actives, neighbours in structure and some others; about 4.1% of the full set was active somewhere.

SMILES	hcDAF12 agonist	DAX1 inh-1	ssDAF-12 act	hgDAF-12 ag	DAX1 inh-2	DAX1 inh confirm	SF1 mutant ctr
Cc1ccc(C(=O)Nc2ccc3c(c2)CCC3)cc1	5.0	4.6*	-0.4	6.5	-4.2	6.0*	4.2*
C/C(Cc1ccccc1)=N\NC(=O)c1ccccn1	3.4	8.5*	0.0	12.3*	1.7	2.9	1.2
Cc1ccc(NC(=O)CSc2nnc(-c3ccc(S(=O)(=O)N4CCCC4)cc3)o2)cc1C	-2.5	0.1	-0.9	-0.7	-1.2	·	·
COc1cccc(C(C)NC(=O)c2ccncc2)c1 (stereo unspecified)	-0.8	-0.6	-1.5	0.2	0.1	·	·
N/C(=N\OC(=O)c1cccc2ccccc12)c1cccc([N+](=O)[O-])c1	0.4	0.7	-1.5	-0.9	0.7	·	·
C/C(=N\NC(=O)c1ccn(C)n1)c1ccc(NC(=O)c2cccc(F)c2)cc1	1.6	8.4*	0.2	8.8	0.5	-2.4	-1.5
Cc1cccnc1NC(=O)COc1ccc2c(c1)CCC2	0.8	6.1*	1.0*	9.1	0.2	4.7*	1.6
O=C(Nc1cccc(-c2ccc(N3CCOCC3)nn2)c1)c1ccccc1	1.7	4.7*	-0.8	5.7	-1.4	2.9	1.8
N#C/C(=N\Nc1cccc(F)c1)C(=N)N1CCCCCC1	4.8	6.8*	1.7*	12.5*	7.0*	18.6*	8.6*
CC(=O)Nc1cccc(-c2csc(Nc3ccccn3)n2)c1	5.1	4.5*	-0.5	7.5	1.6	12.3*	6.0*
CC(=O)N1CCc2cc(S(=O)(=O)NCCC(=O)N(C)C3CCCCC3)ccc21	-0.6	-1.2	-1.7	0.0	·	·	·
COC(=O)N1C[C@H](OC)[C@H]2C[C@@H]1c1ccccc1O2	-1.9	0.6	-1.2	-0.1	·	·	·
O=C(N/N=C/c1ccsc1)c1ccccn1	6.3*	5.7*	0.6	13.2*	5.0*	4.7*	2.7
CCCOC1CCCN(C(=O)c2cc(COc3c(F)cccc3F)on2)C1 (stereo unspecified)	2.5	4.5*	-0.4	10.0	1.2	4.4*	5.5*
CC1CCN(c2ccc(-c3cccc(NC(=O)c4ccco4)c3)nn2)CC1	3.3	8.0*	0.1	10.0	-1.0	10.8*	3.4*
O=c1[nH]c(C2C3CC4CC(C3)CC2C4)nc2ccccc12 (stereo unspecified)	-1.4	0.0	-2.1	-1.5	-0.9	·	·
CC1Cc2ccccc2N1C(=O)c1ccc(Br)o1 (stereo unspecified)	3.0	2.8	0.1	8.3	2.2	·	·
O=C(Nc1ccc(N2CCOCC2)c(Cl)c1)c1ccc(-n2cnnc2)cc1	1.7	0.8	-1.3	0.2	0.4	·	·
Nc1c(C(=O)Nc2ccc3c(c2)OCCO3)nnn1Cc1cccc(Cl)c1	2.1	5.2*	-0.6	2.6	0.4	11.0*	4.3*
O=C(NC(CC(=O)N1CCN(c2ccccc2)CC1)c1ccccc1)c1ccccc1 (stereo unspecified)	-1.5	-0.8	-1.8	-2.2	1.7	·	·
O=C(NCCc1ccc(F)cc1)NC12CC3CC(CC(C3)C1)C2	5.3	8.3*	0.5	9.3	0.8	10.4*	7.6*
Clc1ccc2nc(CSc3nnc4ccccn34)cn2c1	5.6*	5.1*	0.3	9.1	3.0	13.7*	8.8*
O=C(NCCc1ccc(F)cc1)c1ccc([N+](=O)[O-])cc1	1.6	6.7*	-1.1	8.6	2.1	7.3*	3.9*
Cc1noc(C)c1C(=O)Nc1nc2ccc(Cl)cc2s1	-0.6	5.5*	-0.3	2.6	0.7	2.4	2.7
COc1ccc(C2/C(=C(/O)c3ccc4c(c3)CC(C)O4)C(=O)C(=O)N2CCN2CCOCC2)cc1OC (stereo unspecified)	-0.6	-1.3	0.0	0.1	1.2	·	·
SMILES	hcDAF12 agonist	DAX1 inh-1	ssDAF-12 act	hgDAF-12 ag	DAX1 inh-2	DAX1 inh confirm	SF1 mutant ctr
Cc1ccc2nc(-c3cccc(Br)c3)c(CC3CCCCC3)n2c1	4.9	6.4*	-0.2	12.8*	·	5.1*	5.6*
Cc1ccnc(NC(=O)c2ccccc2[N+](=O)[O-])c1	-0.1	0.6	-0.4	1.5	-0.3	·	·
COc1ccccc1C1=NOC(CN2C(=O)c3ccccc3S2(=O)=O)C1 (stereo unspecified)	2.2	2.7	-0.8	9.8	4.0	·	·
CN(c1ccccc1)S(=O)(=O)c1ccc(C(=O)Nc2ncccc2O)cc1	0.7	1.3	-1.2	9.8	0.1	·	·
CCC(=O)N[C@@H]1C[C@@H]2O[C@@H](CO)CC[C@@H]2O[C@@H]1CCc1ccc(-c2cccc(OC)c2)cc1	-1.1	-1.4	-1.5	-4.4	·	·	·
O=C(Nc1nnc(SCc2ccccc2F)s1)C1=COCCO1	3.4	5.8*	-0.2	4.0	0.4	6.4*	1.9
CCCCCCCCN1C(=O)[C@@H](CC(=O)NCCCCc2ccccc2)C[C@@]2(C(=O)OC)C1=C[C@H](COCc1ccccc1)O[C@@H]2C	0.0	0.5	-0.4	5.0	·	·	·
O=C(COC(=O)c1c[nH]c(=O)[nH]c1=O)Nc1ccccc1F	-0.3	0.1	-1.2	-1.5	0.0	·	·
OC(c1ccc(Cl)cc1)C(O)c1nc2ccccc2[nH]1 (stereo unspecified)	0.3	-0.8	-1.6	1.9	-0.2	·	·
O=C(NOCc1ccccc1)c1ccc(Cl)cc1	2.0	8.6*	0.8	6.3	0.4	10.9*	6.2*
Cc1cccc(NC(=O)Cc2ccc(-c3ccccc3)cc2)n1	-1.5	0.6	0.3	1.9	0.5	·	·
COc1ccc(-c2noc3c2-c2nc(-c4cccc(C)c4)sc2CC3)cc1	-1.7	0.3	-0.3	-0.1	0.4	·	·
C[C@H](CO)N1C[C@H](C)[C@@H](CN(C)S(=O)(=O)c2ccccc2)Oc2ccc(NC(=O)Nc3ccc4c(c3)OCO4)cc2C1=O	-2.0	-0.4	-1.2	-1.0	-0.1	·	·
O=C(NC1CCCCC1)c1ccccc1NC(=O)C1CC1	-0.9	-0.6	-1.0	-1.5	-0.9	·	·
